# According to PubChem BioAssay (NCI):
# About 83,000 compounds went through this panel and 20% of them were active in at least one assay; those are over-represented in the sample as a whole.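 The endpoint reported here, percent growth, reads 100 for growth as untreated, 0 for no net growth and -100 for all cells dead.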 Values without a mark were called inactive. Activity calls are given as the source filed them. The calls were made as follows: active = growth percent below 10; inactive = the rest.
# Test system: MDA-MB-468 breast
# Assay: NCI-60 one-dose screen, 48 h (100 = growth as untreated, 0 = no growth, -100 = all killed)
# Conditions: 10 µM unless noted
row,SMILES,growth
1,CC(CN(C)C)Oc1ccccc1NC1=C(Cl)C(=O)C(Nc2ccccc2OC(C)CN(C)C)=C(Cl)C1=O (stereo not given),-64.2% (active)
2,O=C1OCc2cccc3cccc1c23,104%
3,O=C1/C(=C/c2cccc([N+](=O)[O-])c2)COc2ccc(O)c(O)c21,-47.8% (active)
4,c1cc2[nH]ncc2cc1-c1nc2ccc3[nH]ncc3c2c2c1CCCC2,-3.32% (active)
5,CN(C)C(=O)c1cc2cnc(Nc3ccc(-c4csc5c(=S)cc(N6CCOCC6)oc45)cc3)nc2n1C1CCCC1,1.46% (active)
6,COC(=O)C[Se]C(=O)Cc1c(C)n(C(=O)c2ccc(Cl)cc2)c2ccc(OC)cc12,-18.4% (active)
7,Nc1nc(N)c2nc(CNc3ccc(C(=O)CC(CCC(=O)O)C(=O)O)cc3)cnc2n1 (stereo not given),65.4%
8,N#Cc1c(-c2ccccc2)cc(-c2c[nH]c3ccccc23)nc1-c1c[nH]c2ccccc12,93%
9,O=CCCCOCc1ccccc1,112%
10,N#Cc1c(-c2ccc(F)cc2)cc(-c2c[nH]c3ccccc23)nc1-c1c[nH]c2ccccc12,99.3%
11,O=C1c2ccccc2CCC1(Br)Br,-42.2% (active)
12,CCN1C(=O)N(CC)C2C1NN=c1s/c(=C\c3ccc([N+](=O)[O-])cc3)c(=O)n12 (stereo not given),7.94% (active)
13,CNC1(C#N)CCN(Cc2ccccc2)CC1,85.6%
14,COc1ccc(Cc2cnc(NC(=O)c3ccc4c(c3)OCCO4)s2)cc1,19.1%
15,CCCCn1c(-c2cccc(OC)c2)nc2cc(OC)c(OC)cc2c1=O,107%
16,O=NN(C(=O)NC1CCC(C(=O)O)CC1)C1CCC(C(=O)O)CC1 (stereo not given),96.1%
17,O=C1NCN(CCO)CN1,99.9%
18,C[n+]1c(/C=C/c2ccc([N+](=O)[O-])cc2)ccc2ccccc21,52.5%
19,COc1cccc(C2CC(=O)Nc3c2c(C)nn3-c2nc3ccccc3[nH]2)c1OC (stereo not given),71.5%
20,CC(=O)c1sc(-c2ccc(F)cc2)cc1O,111%

row,SMILES,growth
1,COc1ccc(-c2nc3ccc4[nH]ncc4c3c3c2CCCC3)cc1B(O)O,31.5%
2,COC(=O)CCCNCCCn1ccc2cc(NCc3cccc(-c4ccccc4)c3C)ccc21,53.4%
3,OC1CCN(CCCOc2c3ccccc3nc3c2oc2ccc(Cl)cc23)CC1,-8.36% (active)
4,COc1cc(-c2nc3cc(Cl)c(Cl)cc3[nH]2)ccc1OCC(=O)N=Nc1c(O)[nH]c2ccc([N+](=O)[O-])cc12,4.59% (active)
5,N=C(N)c1ccc(-c2ccc(-c3ccc(Cl)cc3)o2)nc1,-88.7% (active)
6,COc1cc(NC(=O)C2=C(C)NC(C)=C(C(=O)Nc3cc(OC)c(Cl)cc3OC)C2c2cccc([N+](=O)[O-])c2)c(OC)cc1Cl,-11.7% (active)
7,Cc1nc2ccc(-n3c(-c4ccc(Cl)cc4)nc4ccccc4c3=O)cc2n1Cc1ccccc1,77.6%
8,CSc1ccc(N=C=C(c2ccccc2)c2ccccc2)cc1,97.1%
9,COc1nc2ccccc2s1,113%
10,CN1CC=C(c2cc(NC(=O)Nc3ccc(Oc4ccnc(NC(=O)C5CC5)c4)c(F)c3)cc(C(F)(F)F)c2)CC1,-30.3% (active)
11,CC(=O)Cc1nsc(NC(=O)c2cc(-c3cc(Cl)cc(Cl)c3)oc2C)n1,97.6%
12,CCOC(=O)c1c2c(n3ccc(NC(=O)CCN4CCCC4)cc13)C(=O)c1ncccc1C2=O,-82% (active)
13,NC(=O)c1cccc(-c2ccccc2N2CCCCC2)c1,94.2%
14,COc1ccc(-c2cc(=O)c3c(OC)c4ccoc4cc3o2)cc1,101%
15,Cc1ccc(-c2nc(/C=C3/C(=O)N(C)c4ccc(F)cc43)c3ccccn23)cc1,101%
16,CCOC(=O)C#Cc1c(CC(=O)OCC)nnn1[C@H]1O[C@@H](CO)[C@@H]2OC(C)(C)O[C@@H]21,10.6%
17,O=C(NCc1ccccc1)C1CN(c2ccc(Cl)cc2)N(c2ccc(Cl)cc2)C1=O (stereo not given),71.5%
18,c1ccc2cc(Cn3c(-c4cccc5ccccc45)[n+](Cc4ccc5ccccc5c4)c4c5ccccc5c5ccccc5c43)ccc2c1,-71.4% (active)
19,Cc1ccccc1NC(=O)Nc1nc2ccc([N+](=O)[O-])cc2s1,-3.68% (active)
20,Cc1cc(C)c(NC(=O)c2sc3nc4c(cc3c2N)CCCCCC4)c(C)c1,40.1%
